Screening results deposited in PubChem by National Center for Advancing Translational Sciences (NCATS).
This excerpt belongs to a sample that is enriched for hits.
KDM5B inh: Primary screen for KDM5B Histone Demethylases FDH-coupled qHTS | Lysine-specific demethylase 5B (Homo sapiens), Q9UGL1 | KDM5B demethylase, FDH-coupled NADH fluorescence (FDH is formaldehyde dehydrogenase) | Potency, µM (doses to about 57.7 µM), usual class: inhibitors | 220,000 tested, 2.6% active | AID 1347165, 2019; active means well fitted inhibition curve with a large enough effect; further: 0% is about no effect; nearly all actives have a fitted effect of over 70% in size
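Measured: NADH fluorescence change, 30 min, RT. System: KDM5BΔAP 200 nM final, H3K4me3 peptide, α-KG, Fe(II), ascorbate, NAD⁺ plus FDH, pH 7.5 HEPES. Compounds: titrated, 10 min pre-incubation with enzyme.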
Starred values were filed as active, the others as inactive; i = inactive. Potency means the concentration at half of the fitted maximal effect.

SMILES	KDM5B inh
COc1cccc(CNC(=O)c2cnc3c(-c4ccc(F)cc4)c(C)nn3c2C)c1	i
CN1C(=O)CC[C@]2(C(=O)NCc3cccc(Cl)c3)CCCC[C@@H]12	i
Cc1cccc(CSCC(=O)O)c1	i
CN1CCC(NC(=O)C2(CCO)CCN(Cc3ccccc3)C2)CC1 (centres undefined)	i
O=C(c1ccc(Cl)c(S(=O)(=O)NC2CC2)c1)N1CCN(c2ccc(F)cc2)CC1	i
CCc1ccc(-c2ccc3nnc(SCC(=O)Nc4cccc(C(C)=O)c4)n3n2)cc1	i
COCCNC(=O)C[C@@H]1c2nc(NC(=O)c3ccc(F)cc3)sc2C[C@@H]2[C@](C)(CO)[C@H](O)CC[C@]21C	i
NC(=O)c1ccc(NC(=O)C[C@H]2NC(=O)c3ccccc3NC2=O)cc1	i
CCOC(=O)Cc1cc(=O)n2[nH]c(NCc3ccccc3Cl)nc2n1	i
CC(C)(C)NC(=O)CSc1ncc(-c2ccc(Cl)cc2)o1	i
COc1ccc(-c2cn3cc(C(=O)NCC(N)=O)nc3c(=O)n2CC2CC2)c(F)c1	i
COc1cccc(S(=O)(=O)Nc2c(NC3CCCCC3)c3ccccc3oc2=O)c1	i
O=C(c1cccc2[nH]ccc12)N1CCC2(CC1)CN(c1ncccn1)CC2CO (centres undefined)	31.6µM*
CC(C)c1ccc(C(O)Cn2ccn3nc(-c4ccc(F)cc4)cc3c2=O)cc1 (centres undefined)	25.1µM*
O=S(Cc1cccc(C(F)(F)F)c1)Cc1ccc(Cl)cc1Cl (centres undefined)	i
CCc1nc2c(=O)n(CC(=O)N3CCN(c4cccc(C)c4C)CC3)nc(C)c2s1	i
Cc1cnc2c(S(=O)(=O)NCC3CC3)cccc2c1	i
Cn1cccc(C(=O)N2CCC3(CC2)CN(CCOc2ccccc2)C(=O)O3)c1=O	i
Cc1ccc(C2=NC3(CCN(C(=O)COc4ccc(Cl)cc4)CC3)ON2)cc1	i
CC(=O)c1cccc(NC(=O)C(Sc2nnc(-c3ccoc3C)o2)c2ccccc2)c1 (centres undefined)	i
Cc1cc(N2CCOCC2)nc(Nc2ccc(NC(=O)CCc3ccccc3)cc2)n1	i
Cc1ccc(CN2CCCN(c3ccc(C(=O)NCc4ccc5c(c4)OCO5)cc3)C2=O)cc1	i
NC(=O)C1(C(=O)NCc2nc(-c3cccc(F)c3)c(-c3ccccn3)[nH]2)CC1	i
CC1(C(=O)NCc2cccnc2)CCCc2cnc(Nc3ccccc3F)nc21 (centres undefined)	i
O=C(NC1CCCCC1)[C@@H]1Cc2nc[nH]c2CN1Cc1ccc(C(F)(F)F)cc1	i
SMILES	KDM5B inh
c1ccc(-c2cc3c(cn2)NCCN(CC2CC2)C3)cc1	35.5µM*
O=C1N(CCc2ccccc2)CCOC12CCN(Cc1ccc(F)cc1)CC2	i
O=C(NCCc1csc(-c2cnccn2)n1)C1CC2(CCNCC2)CN1 (centres undefined)	28.2µM*
Cc1cccc(NC(=S)N2CCCCCC2)c1C	i
CCc1cccc(Nc2ncncc2-c2nc(-c3ccccc3)no2)c1	i
O=C1NCCCCCN(C(=O)COc2ccccc2)[C@@H]2C[C@@H](C(=O)N3CCc4ccccc4C3)C[C@H]12	i
CC(C)c1ccc(NC(=O)c2nc3ccccc3n(C)c2=O)cc1	i
O=C(c1ccn2nccc2c1)N1CCOCC1	31.6µM*
O=C(CCC[C@H]1NC[C@@H]2C[C@H]1CN(Cc1ccccc1)C2)Nc1ccc(F)cc1F	i
Cc1cccc(C)c1-c1nnc2ccc(C(=O)NC3CC3)cn12	i
O=C(c1cccc(S(=O)(=O)Nc2cc(C(F)(F)F)ccc2Cl)c1)N1CCCC1	i
O=C(CSc1nnc(COc2ccccc2Cl)n1C1CC1)c1c[nH]c(C(=O)N2CCCC2)c1	i
Cc1[nH]ncc1CNC(=O)CCC[C@H]1NC[C@@H]2C[C@H]1CN(Cc1ccccc1)C2	i
O=C(C1CC(=O)N(C2CCCC2)C1)N1CCN(c2ccc(Cl)cn2)CC1 (centres undefined)	31.6µM*
COCCC(=O)N[C@@H]1CN(c2ccncn2)C[C@H]1CO	i
Cc1ccc(NC(=O)c2cn(-c3ccc4c(c3)OCCO4)nn2)cc1Cl	i
O=C(Cc1ccc(Cl)cc1)NCc1nnc2c(-c3nc(C4CC4)no3)cccn12	28.2µM*
CNc1nc2c(c(=O)n(C)c(=O)n2C)n1Cc1cccc(C)c1	i
CCN1C(C(=O)c2ccccc2)=C(OC(=O)c2ccco2)c2ccccc2S1(=O)=O	i
O=C(Cn1ccn2nc(-c3ccc(F)cc3)c(CO)c2c1=O)Nc1cc(F)cc(F)c1	i
CN(c1cc(=O)c2ccnc(Nc3ccc(F)c(Cl)c3)c2o1)C1CCOCC1	28.2µM*
c1ccc(-c2ccnc3nc(C4CC4)nn23)cc1	28.2µM*
CC1=C(C(=O)Nc2cccc(C(F)(F)F)c2)C(c2ccc(OC(F)F)cc2)NC(=O)N1 (centres undefined)	i
O=C(O)CCC(=O)N[C@H]1CO[C@H]2[C@@H]1OC[C@@H]2Nc1nccc(-c2cccc(F)c2)n1	31.6µM*
CCOC(=O)c1cc(-c2ccc(S(=O)(=O)Nc3c(C)cccc3C)s2)on1	i
SMILES	KDM5B inh
O=C(c1ccc(F)cc1)N1Cc2[nH]cnc2C[C@H]1c1nc(-c2ccc3c(c2)OCO3)no1	39.8µM*
O=C(c1cccnc1)N1CCC(OC2CCN(c3ccccc3)CC2)CC1	i
COc1ccc(C(=O)NC2CCCCCCC2)cc1OC	i
OCC1CNCCC12CCN(Cc1ccc3ccccc3c1)CC2 (centres undefined)	i
O=C(CCCn1c(=O)c2cccn2c2ccc(F)cc21)N1CCN(c2ccccn2)CC1	i
COCCn1cnc2ccc(-c3ccsc3)nc2c1=O	35.5µM*
O=C(COc1ccc(Cl)cc1)N1CCC[C@H]1c1nc(-c2ccc(F)cc2)no1	i
Cn1cc(CN2CC3(COCC(=O)N(Cc4cccc(OC(F)(F)F)c4)C3)C2)cn1	i
CCNC(=S)NNC(=O)c1ccc(C(C)C)cc1	i
CCn1c(C(=O)NCc2ccc(C)cc2)cc2sc(Cl)cc21	i
CC(C)Cn1ccc2c(NC(=O)C[C@H]3NC(=O)c4ccccc4NC3=O)cccc21	i
COc1cccc(-c2ccnc3c(-c4ccccc4)c(C)nn23)c1	i
CC(=O)NC1(C)CCN(Cc2cccc(Oc3ccccc3)c2)CC1	i
COc1cc(OC)c(C(=O)N[C@H]2COC[C@H]2Cc2cc(C)no2)cc1OC	20µM*
COc1cc(-c2onc(C)c2C(=O)NCCCSC)cc(OC)c1OC	31.6µM*
Cc1noc(C)c1-c1cc2cc(CN(C)C)oc2c(Nc2ccn(C)n2)n1	i
COc1ccc(-c2ccc3nc(-c4ccc(Cl)cc4)oc3c2)c(OC)c1OC	i
O=C(Nc1ccc(Oc2ccccc2)cc1)N[C@H]1CO[C@H]2[C@@H]1OC[C@@H]2Nc1nccc(-c2cccs2)n1	i
COCCN1C(=O)NC(c2cccc(Cl)c2Cl)C(C(=O)Nc2cc(C)on2)=C1C (centres undefined)	i
O=C(c1cccs1)N1CCC(N2C(=O)C3(CCCCC3)C2c2ccncc2)CC1 (centres undefined)	i
CNc1oc(-c2cc(S(=O)(=O)N(C)Cc3ccccc3)c(C)o2)nc1C#N	i
O=C1CCCN1c1cccc(-c2csc(-c3cccnc3)n2)c1	i
O=C(Nc1cccc(Cl)c1)c1ccc2c(c1)CCC2	i
